# Compounds with a hit are over-represented: about 1.3% of the library has one in this group of screens.
# RPL19A-GFP yeast: modulators of TOR pathway RPL19A-GFP in S. cerevisiae. S. cerevisiae RPL19A-GFP strain, flow cytometry, 3 h; hits give low values. percent response vs DMSO, % at 10 µM. 330,000 tested, 0.3% active. AID 2025;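 active = percent response vs DMSO below 50%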;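 also: median channel GFP fluorescence of the barcoded RPL19A-GFP strain; lower means less RPL19A-GFP as with rapamycin TOR inhibition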
# AGP1 TOR yeast: alters AGP1-GFP fluorescence in TOR pathway yeast screen | S. cerevisiae AGP1-GFP multiplex flow cytometry, 3 h; GFP as percent of DMSO wells | GFP response vs DMSO, % at 10 µM | 320,000 tested, 0.02% active | AID 2066;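 active = GFP response relative to DMSO above a set limit, near screen average plus 3 SD, cut at about 150% in these data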;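 also: median GFP channel fluorescence of the gated AGP1 strain per well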
# CIT2-GFP yeast: modulators of TOR pathway CIT2-GFP in S. cerevisiae; GFP response vs DMSO, % at 10 µM; S. cerevisiae CIT2-GFP strain, flow cytometry, 3 h; 100 means same as DMSO wells; AID 2029; 320,000 tested, 0.065% active;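 active = GFP response relative to DMSO above a set limit, near the screen mean plus 3 SD, cut at about 150% in these data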;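 also: ratio of well median GFP fluorescence to mean of DMSO wells on the plate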
# LAP4 TOR yeast: modulators of TOR pathway LAP4-GFP in S. cerevisiae. S. cerevisiae LAP4-GFP multiplex, flow cytometry GFP, 3 h; median GFP as percent of DMSO wells. GFP response vs DMSO, % at 10 µM. 320,000 tested, 0.34% active;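 active = GFP response vs DMSO above a set limit, about the screen mean plus 3 SD, cut at about 150% in these data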
# MEP2-GFP yeast: modulators of TOR pathway MEP2-GFP in S. cerevisiae | S. cerevisiae MEP2-GFP strain, flow cytometry GFP, 3 h; 100% = DMSO control level | 330,000 tested, 0.51% active | GFP response vs DMSO, % at 10 µM | AID 2016;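 active = GFP response versus DMSO above a set limit, roughly screen mean plus 3 SD, cut at about 180% in these data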;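 also: median GFP fluorescence of the barcode-gated MEP2-GFP cells per well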
# Efflux pump inh: antifungal efflux pump inhibition, Nile Red retention; S. cerevisiae Candida pump triplex; 330,000 tested, 0.44% active; inhibition, % at 10 µM; AID 485275;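 active = plate passing quality check with inhibition over a set limit, or well fluorescence over plate mean plus 4 SD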;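 also: Nile Red retained in pooled yeast measured as flow cytometry median fluorescence; higher means more Nile Red kept so more efflux inhibition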
# LAP4 cherry2: yeast LAP4-GFP modulation, second cherry pick. 590 tested, 20% active. shares compounds with LAP4 TOR yeast. GFP response vs DMSO, % at 10 µM. S. cerevisiae LAP4-GFP strain, flow cytometry GFP, 3 h;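 active = GFP signal as percent of the solvent control above about 150%, meaning raised reporter expression, limit read from the data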
# MEP2-GFP pick2: yeast MEP2-GFP modulation, second cherry pick; shares compounds with LAP4 TOR yeast; S. cerevisiae MEP2-GFP strain, flow cytometry GFP, 3 h; GFP response vs DMSO, % at 10 µM; 590 tested, 10% active; AID 2622;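 active = GFP signal above 150% of the solvent control wells, that is a rise of more than half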;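 also: median channel GFP fluorescence of all gated yeast cells per well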
# RPL19A GFP CP2: reconfirmed modulator of RPL19A-GFP TOR reporter in yeast. shares compounds with LAP4 TOR yeast. S. cerevisiae RPL19A-GFP strain, flow cytometry GFP, 3 h; hits give low values; 100% means same as DMSO wells. GFP response vs DMSO, % at 10 µM. 590 tested, 3% active. AID 2623;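 active = under 65% GFP response relative to DMSO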;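 also: median GFP channel fluorescence per well over the all cells gate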
# CIT2 GFP CP2: yeast CIT2-GFP TOR reporter modulation, second cherry pick; shares compounds with LAP4 TOR yeast; S. cerevisiae CIT2-GFP strain, flow cytometry GFP, 3 h; DMSO control wells read 100%; GFP response vs DMSO, % at 10 µM; 590 tested, 8% active; AID 2624;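 active = GFP response vs DMSO above about 150%, limit read from the data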;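 also: median green fluorescence per well over all gated yeast cells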
# AGP1 GFP CP2: second confirmation of modulators of TOR reporter AGP1-GFP in yeast. 590 tested, under 10 active. percent response vs DMSO, % at 10 µM. shares compounds with LAP4 TOR yeast. S. cerevisiae AGP1-GFP strain, flow cytometry GFP, 3 h;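 active = over 150 percent of DMSO response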;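 also: median GFP channel fluorescence over all cells without mother daughter split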
# s288c autofluor: compound is autofluorescent in yeast s288c cells. shares compounds with LAP4 TOR yeast. S. cerevisiae s288c, 520 nm autofluorescence, flow cytometry, 3 h; hits give high values; zero means same as solvent-only cells. fluorescence change (kMESF span) at 33 µM. 610 tested, under 10 active;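 active = fluorescence span over the dose series, or activity score, above about 33, limit read from the data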
# Yeast autofl DR: counter-screen for autofluorescence of TOR hits in yeast s288c; shares compounds with LAP4 TOR yeast; S. cerevisiae s288c parental, compound autofluorescence, flow cytometry, 3 h; fluorescence change (span) at 33 µM; 110 tested, under 10 active;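 active = fluorescence change span, or the activity score built from it, above 25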
# TORC1 bypass gr: stops wildtype yeast growth while TORC1 bypass cells still grow | shares compounds with LAP4 TOR yeast | S. cerevisiae BY4741 spot growth rating, 48-72 h; hits give low values | growth rating (0-3) at 30 µM | 120 tested, under 10 active;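 active = growth rating at most 1 for wild type yeast while the TORC1 bypass strain still grows fully, rated 3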
# Hits are given with their value; 0 = inactive; - = not tested or not shown; + = active, no number; [ ] = another dose, or the depositor's remark.
SMILES,RPL19A-GFP yeast,AGP1 TOR yeast,CIT2-GFP yeast,LAP4 TOR yeast,MEP2-GFP yeast,Efflux pump inh,LAP4 cherry2,MEP2-GFP pick2,RPL19A GFP CP2,CIT2 GFP CP2,AGP1 GFP CP2,s288c autofluor,others
O=C(CN1CCOCC1)Nc1ccc(Cl)cn1,0,0,0,0,0,0,-,-,-,-,-,-,
CCOC(=O)Cc1csc(NS(=O)(=O)c2ccc(C(F)(F)F)cc2)n1,0,0,0,0,0,0,-,-,-,-,-,-,
CNc1c(NS(=O)(=O)c2ccc3c(c2)CCCC3)c(=O)oc2ccccc12,0,0,0,0,0,0,-,-,-,-,-,-,
O=c1c2ccccc2nc(/C=C/c2ccc([N+](=O)[O-])o2)n1CCCO,0,0,178.9,193.4,229.8,0,300.0,352.8,0,274.8,0,-,
O=c1c2sc(-c3ccccc3)cc2nc2n1CCC2,0,0,0,0,0,0,0,0,59.3,0,0,0,
CCn1c(=O)c(C(C)=O)c(O)c2ccccc21,0,0,0,174,0,0,-,-,-,-,-,0,
O=[N+]([O-])c1ccc(O)c2ncccc12,0,0,0,312.6,0,0,274.6,158.9,0,0,0,0,Yeast autofl DR=0;TORC1 bypass gr=0
CN1/C(=C/c2cccc[n+]2C)Sc2ccccc21,0,0,0,0,0,0,-,-,-,-,-,-,
OC[C@H]1OC(Nc2ccc(N=Nc3ccccc3)cc2)[C@@H](O)[C@@H](O)[C@@H]1O (some centres not stated),0,0,0,0,0,0,-,-,-,-,-,-,
COc1ccc(-c2nc(-c3cccs3)c(-c3cccs3)[nH]2)cc1O,0,0,0,164,0,0,0,0,0,0,0,-,
N#Cc1ccsc1NC(=O)CCN1CCN(C(c2ccccc2)c2ccccc2)CC1,0,0,0,0,0,0,-,-,-,-,-,-,
COc1cc2c(cc1OC)C(c1ccccc1)NCC2 (configuration not stated),0,0,0,0,0,0,-,-,-,-,-,-,
Cc1nc(-c2ccc(F)cc2)c(CC(=O)Nc2ccc(C)c(S(=O)(=O)N3CCOCC3)c2)s1,0,0,0,0,0,0,-,-,-,-,-,-,
CCCc1nnc(NC(=O)c2c(O)c3cccc4c3n(c2=O)CCC4)s1,0,0,0,0,0,0,0,0,50,0,0,0,
O=C1C(c2ccccc2)=[N+]([O-])c2ccccc21,0,0,0,160.3,0,0,0,0,0,0,0,-,
Cc1c(C)c2cccnc2c2ncccc12,0,0,0,182.7,0,0,0,0,0,0,0,-,
Cc1ccccc1NC(=O)C(NC1CCCCC1)C(C)C (configuration not stated),0,0,0,0,0,0,0,0,0,0,0,-,
Cc1c(C)c2ccc(Oc3ccc([N+](=O)[O-])cc3C(F)(F)F)c(C)c2oc1=O,0,0,0,0,0,0,0,0,0,0,0,0,
O=C(CCCN1C(=O)/C(=C/c2ccc(F)cc2)SC1=S)NC1CCS(=O)(=O)C1 (configuration not stated),0,0,0,0,0,0,-,-,-,-,-,-,
O=C(O)c1ccc(NC(=O)c2ccccc2NC(=O)c2cccc(Br)c2)cc1,0,0,0,0,0,0,-,-,-,-,-,-,
O=C1C=C(Nc2ccc(Cl)cc2)C(=O)N1c1ccc(Cl)cc1,0,0,0,0,0,0,0,0,0,0,0,0,
O=S(=O)(/N=C(/Sc1ccccc1)c1ccccc1)c1ccccc1,0,0,0,190,0,0,-,-,-,-,-,0,
O=[N+]([O-])c1cc(F)c2cccnc2c1O,0,0,0,184.6,0,0,-,-,-,-,-,0,
Cc1cccc(C)c1NC(=O)CN1C(=O)CCSc2ccc(S(=O)(=O)N3CCCC3)cc21,0,0,0,0,0,0,-,-,-,-,-,-,
Clc1ccc(-c2nc(NCCCN3CCOCC3)c3ccccc3n2)cc1,0,0,0,0,0,0,-,-,-,-,-,-,
SMILES,RPL19A-GFP yeast,AGP1 TOR yeast,CIT2-GFP yeast,LAP4 TOR yeast,MEP2-GFP yeast,Efflux pump inh,LAP4 cherry2,MEP2-GFP pick2,RPL19A GFP CP2,CIT2 GFP CP2,AGP1 GFP CP2,s288c autofluor,others
Cc1ccccc1Cn1c(=O)n(Cc2ccco2)c(=O)c2ccccc21,0,0,0,0,0,0,-,-,-,-,-,-,
COc1cccc(CNC(=O)CCNC(=O)c2ccccc2OC)c1,0,0,0,0,0,0,-,-,-,-,-,-,
CS(=O)(=O)c1nc(-c2cccs2)cc(C(F)(F)F)n1,0,0,0,186,0,0,-,-,-,-,-,0,
Nc1ncc(Br)cc1S(=O)(=O)NCCC(=O)NCCc1ccc(Cl)cc1,0,0,0,0,0,0,-,-,-,-,-,-,
CCCNC(=O)c1cccc(Cn2nc(C)c(Br)c2C)c1,0,0,0,0,0,0,-,-,-,-,-,-,
CCOC(=O)Cn1cc(C(=O)C(=O)N2CCOCC2)c2ccccc21,0,0,0,0,0,0,-,-,-,-,-,-,
CC(=O)Nc1ccc(C(=O)CN2C(=O)NC3(CCCc4ccccc43)C2=O)c(F)c1 (configuration not stated),0,0,0,0,0,0,-,-,-,-,-,-,
COc1ccc(N2C(=O)CC(Sc3ncn[nH]3)C2=O)c(OC)c1 (configuration not stated),0,0,0,0,0,0,-,-,-,-,-,0,
CCN(CC(=O)NCc1ccc(F)cc1)C(=O)c1ccc(C)o1,0,0,0,0,0,0,-,-,-,-,-,-,
O=C(C#Cc1cccc([N+](=O)[O-])c1)c1ccccc1,0,0,0,171.3,0,0,-,-,-,-,-,0,
